According to paper PMC7862700, “An all-to-all approach to the identification of sequence-specific readers for epigenetic DNA modifications on cytosine”:

Legend:
Test in all cases: DAPPL (digital affinity profiling via proximity ligation, sequencing); 10 mM Tris-HCl pH 7.5, 50 mM NaCl, 1 mM DTT, 4% glycerol, room temperature, 30 min; GST-TFs on glutathione beads, 16-mer random dsDNA library, 0.1% formaldehyde crosslink after washing; high values mean tight binding
FEV = molecular target: T1, FEV (Homo sapiens, UniProt Q99581 1-238); details: protein: recombinant; tags: N-terminal GST; dsDNA, one strand shown
T1 sequence: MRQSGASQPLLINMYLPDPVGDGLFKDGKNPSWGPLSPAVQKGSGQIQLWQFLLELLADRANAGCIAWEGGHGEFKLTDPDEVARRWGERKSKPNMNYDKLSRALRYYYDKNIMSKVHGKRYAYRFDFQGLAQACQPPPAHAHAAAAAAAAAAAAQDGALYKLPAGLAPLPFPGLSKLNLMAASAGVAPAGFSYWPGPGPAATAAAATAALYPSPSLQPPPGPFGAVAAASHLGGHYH
Procedure, shortened: (§1)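 Binding signal is given per hexamer as its read frequency for a factor divided by its frequency in the tag-only sample. GST-fused human transcription factors were expressed in yeast, captured on glutathione beads, barcoded with DNA and pooled with that sample, then incubated with 200 nmole of a 16-mer random double-stranded DNA library in Tris/NaCl/DTT/glycerol buffer for 30 min at room temperature. The pools were then washed, crosslinked, proximity-ligated, amplified by PCR and sequenced on an Illumina NextSeq500.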

ETV5 = ETV5 (Homo sapiens, UniProt P41161 1-510); details: protein: recombinant; tags: N-terminal GST; dsDNA, one strand shown
ETV5, sequence (P41161 whole entry): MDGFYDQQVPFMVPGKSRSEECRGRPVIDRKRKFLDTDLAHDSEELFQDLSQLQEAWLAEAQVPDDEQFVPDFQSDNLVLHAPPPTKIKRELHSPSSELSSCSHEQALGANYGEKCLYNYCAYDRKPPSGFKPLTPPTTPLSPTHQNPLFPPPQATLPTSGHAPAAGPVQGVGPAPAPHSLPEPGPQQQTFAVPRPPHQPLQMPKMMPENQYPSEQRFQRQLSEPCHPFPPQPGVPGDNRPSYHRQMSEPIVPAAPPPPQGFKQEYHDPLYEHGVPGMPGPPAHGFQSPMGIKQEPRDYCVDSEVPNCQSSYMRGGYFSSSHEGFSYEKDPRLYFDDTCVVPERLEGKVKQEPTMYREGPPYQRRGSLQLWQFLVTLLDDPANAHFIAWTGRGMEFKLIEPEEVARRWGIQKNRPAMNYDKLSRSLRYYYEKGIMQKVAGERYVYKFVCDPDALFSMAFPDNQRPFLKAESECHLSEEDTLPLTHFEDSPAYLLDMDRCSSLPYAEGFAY
Procedure, shortened: as §1

HSF1 = HSF1 (Homo sapiens, UniProt Q00613 1-529); details: protein: recombinant; tags: N-terminal GST; chain copies: 3; dsDNA, one strand shown
HSF1, sequence (Q00613 whole entry): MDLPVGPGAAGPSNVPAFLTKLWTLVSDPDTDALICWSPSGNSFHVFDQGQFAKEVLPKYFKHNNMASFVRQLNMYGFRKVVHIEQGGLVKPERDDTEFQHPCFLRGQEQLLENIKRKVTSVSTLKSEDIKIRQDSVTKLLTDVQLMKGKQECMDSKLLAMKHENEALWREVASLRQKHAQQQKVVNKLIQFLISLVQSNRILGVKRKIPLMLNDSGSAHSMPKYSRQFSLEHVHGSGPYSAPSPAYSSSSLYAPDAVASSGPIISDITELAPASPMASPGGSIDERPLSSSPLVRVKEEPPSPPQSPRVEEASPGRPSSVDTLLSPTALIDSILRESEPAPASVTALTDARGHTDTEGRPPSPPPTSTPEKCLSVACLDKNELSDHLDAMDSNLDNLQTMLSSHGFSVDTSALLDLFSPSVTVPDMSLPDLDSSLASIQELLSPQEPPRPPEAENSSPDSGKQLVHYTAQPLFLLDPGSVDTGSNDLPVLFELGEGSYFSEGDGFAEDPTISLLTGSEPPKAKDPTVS
Procedure, shortened: as §1

SPIC = molecular target: T2, SPIC (Homo sapiens, UniProt Q8N5J4 1-248); details: protein: recombinant; tags: N-terminal GST; dsDNA, one strand shown
T2 sequence: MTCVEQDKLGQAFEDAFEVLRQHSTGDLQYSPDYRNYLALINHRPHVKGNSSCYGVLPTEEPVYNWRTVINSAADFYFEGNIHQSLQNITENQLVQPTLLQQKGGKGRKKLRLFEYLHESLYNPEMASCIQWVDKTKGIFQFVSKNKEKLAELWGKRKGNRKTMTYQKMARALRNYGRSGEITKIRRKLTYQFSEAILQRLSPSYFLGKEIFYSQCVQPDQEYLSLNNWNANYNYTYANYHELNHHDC
Procedure, shortened: as §1

ELF4 = ELF4 (Homo sapiens, UniProt Q99607 1-663); details: protein: recombinant; tags: N-terminal GST; dsDNA, one strand shown
ELF4, sequence (Q99607 whole entry): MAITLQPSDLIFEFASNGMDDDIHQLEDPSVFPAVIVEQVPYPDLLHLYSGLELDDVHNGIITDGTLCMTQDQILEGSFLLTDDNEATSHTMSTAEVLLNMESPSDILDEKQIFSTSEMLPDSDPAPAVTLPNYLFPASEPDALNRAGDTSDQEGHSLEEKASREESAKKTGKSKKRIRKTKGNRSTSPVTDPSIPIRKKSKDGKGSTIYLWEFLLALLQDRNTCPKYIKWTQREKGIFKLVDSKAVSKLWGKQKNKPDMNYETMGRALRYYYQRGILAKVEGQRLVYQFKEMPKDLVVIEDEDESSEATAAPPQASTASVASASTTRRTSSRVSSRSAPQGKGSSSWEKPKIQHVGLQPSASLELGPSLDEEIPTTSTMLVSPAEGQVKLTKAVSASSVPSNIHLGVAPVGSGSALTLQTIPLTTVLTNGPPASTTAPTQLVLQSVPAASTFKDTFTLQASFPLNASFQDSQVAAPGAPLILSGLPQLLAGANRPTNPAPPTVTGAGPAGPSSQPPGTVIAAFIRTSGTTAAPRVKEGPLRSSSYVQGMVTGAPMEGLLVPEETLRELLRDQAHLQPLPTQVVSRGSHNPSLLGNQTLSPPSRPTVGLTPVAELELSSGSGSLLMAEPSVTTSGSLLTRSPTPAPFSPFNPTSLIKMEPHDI
Procedure, shortened: as §1

ELK4 = molecular target: T3, ELK4 (Homo sapiens, UniProt P28324-2 1-405); details: protein: recombinant; tags: N-terminal GST; dsDNA, one strand shown
T3 sequence: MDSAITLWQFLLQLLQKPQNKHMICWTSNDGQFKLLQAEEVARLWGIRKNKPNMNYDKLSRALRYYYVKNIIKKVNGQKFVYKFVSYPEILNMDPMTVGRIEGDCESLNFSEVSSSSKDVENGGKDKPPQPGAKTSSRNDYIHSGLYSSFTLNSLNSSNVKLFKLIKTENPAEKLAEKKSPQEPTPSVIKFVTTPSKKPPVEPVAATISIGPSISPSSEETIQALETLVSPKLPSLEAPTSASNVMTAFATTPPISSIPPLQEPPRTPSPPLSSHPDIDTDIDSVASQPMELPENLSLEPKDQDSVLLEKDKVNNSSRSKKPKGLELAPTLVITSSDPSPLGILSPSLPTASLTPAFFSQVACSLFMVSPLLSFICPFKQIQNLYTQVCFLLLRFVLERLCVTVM
Procedure, shortened: as §1

ETV2 = molecular target: T4, ETV2 (Homo sapiens, UniProt O00321 1-342); details: protein: recombinant; tags: N-terminal GST; dsDNA, one strand shown
T4 sequence: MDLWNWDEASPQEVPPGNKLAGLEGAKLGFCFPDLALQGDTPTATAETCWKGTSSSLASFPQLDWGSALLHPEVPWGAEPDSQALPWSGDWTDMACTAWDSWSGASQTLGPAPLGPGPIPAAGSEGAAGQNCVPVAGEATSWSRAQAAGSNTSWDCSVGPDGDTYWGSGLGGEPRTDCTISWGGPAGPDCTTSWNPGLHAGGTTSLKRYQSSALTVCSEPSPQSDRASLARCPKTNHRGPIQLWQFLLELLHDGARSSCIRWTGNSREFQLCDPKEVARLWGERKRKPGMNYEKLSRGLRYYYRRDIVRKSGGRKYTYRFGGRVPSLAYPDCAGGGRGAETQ
Procedure, shortened: as §1

ELF3 = molecular target: T5, ELF3 (Homo sapiens, UniProt P78545 1-371); details: protein: recombinant; tags: N-terminal GST; dsDNA, one strand shown
T5 sequence: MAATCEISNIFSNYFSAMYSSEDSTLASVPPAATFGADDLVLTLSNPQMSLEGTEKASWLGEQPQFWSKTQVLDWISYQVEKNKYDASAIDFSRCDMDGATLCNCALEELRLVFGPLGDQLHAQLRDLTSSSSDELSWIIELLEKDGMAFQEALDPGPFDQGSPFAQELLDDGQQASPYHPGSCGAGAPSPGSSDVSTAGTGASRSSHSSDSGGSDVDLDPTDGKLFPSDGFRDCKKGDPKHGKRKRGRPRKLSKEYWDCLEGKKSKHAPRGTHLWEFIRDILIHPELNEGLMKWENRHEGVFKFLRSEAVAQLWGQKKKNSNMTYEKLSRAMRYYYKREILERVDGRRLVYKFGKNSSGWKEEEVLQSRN
Procedure, shortened: as §1

CRX = CRX (Homo sapiens, UniProt O43186 1-299); details: protein: recombinant; tags: N-terminal GST; dsDNA, one strand shown
CRX, sequence (O43186 whole entry): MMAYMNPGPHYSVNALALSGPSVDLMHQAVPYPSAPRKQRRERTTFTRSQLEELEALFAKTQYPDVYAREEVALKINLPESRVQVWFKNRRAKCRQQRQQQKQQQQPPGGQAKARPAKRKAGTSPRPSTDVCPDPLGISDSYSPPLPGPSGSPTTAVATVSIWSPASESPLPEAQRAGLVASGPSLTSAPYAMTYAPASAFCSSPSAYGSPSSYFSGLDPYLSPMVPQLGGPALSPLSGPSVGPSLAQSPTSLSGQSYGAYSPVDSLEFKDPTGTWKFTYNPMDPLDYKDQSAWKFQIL
Procedure, shortened: as §1

ETV1 = ETV1 (Homo sapiens, UniProt P50549 1-477); details: protein: recombinant; tags: N-terminal GST; dsDNA, one strand shown
ETV1, sequence (P50549 whole entry): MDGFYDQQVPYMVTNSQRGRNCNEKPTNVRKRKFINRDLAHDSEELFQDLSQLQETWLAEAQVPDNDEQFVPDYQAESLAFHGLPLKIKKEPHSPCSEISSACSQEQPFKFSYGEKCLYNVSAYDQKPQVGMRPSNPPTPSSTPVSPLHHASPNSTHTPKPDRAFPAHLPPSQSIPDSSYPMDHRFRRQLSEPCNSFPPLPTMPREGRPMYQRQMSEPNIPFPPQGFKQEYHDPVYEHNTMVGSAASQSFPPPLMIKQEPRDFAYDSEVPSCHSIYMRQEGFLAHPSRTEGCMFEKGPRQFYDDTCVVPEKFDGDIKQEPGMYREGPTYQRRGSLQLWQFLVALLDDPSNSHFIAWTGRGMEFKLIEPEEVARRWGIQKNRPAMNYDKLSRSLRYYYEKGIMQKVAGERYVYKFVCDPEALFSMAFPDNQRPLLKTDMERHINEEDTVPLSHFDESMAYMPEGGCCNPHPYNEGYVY
Procedure, shortened: as §1

ERF = molecular target: T6, ERF (Homo sapiens, UniProt P50548 1-548); details: protein: recombinant; tags: N-terminal GST; dsDNA, one strand shown
T6 sequence: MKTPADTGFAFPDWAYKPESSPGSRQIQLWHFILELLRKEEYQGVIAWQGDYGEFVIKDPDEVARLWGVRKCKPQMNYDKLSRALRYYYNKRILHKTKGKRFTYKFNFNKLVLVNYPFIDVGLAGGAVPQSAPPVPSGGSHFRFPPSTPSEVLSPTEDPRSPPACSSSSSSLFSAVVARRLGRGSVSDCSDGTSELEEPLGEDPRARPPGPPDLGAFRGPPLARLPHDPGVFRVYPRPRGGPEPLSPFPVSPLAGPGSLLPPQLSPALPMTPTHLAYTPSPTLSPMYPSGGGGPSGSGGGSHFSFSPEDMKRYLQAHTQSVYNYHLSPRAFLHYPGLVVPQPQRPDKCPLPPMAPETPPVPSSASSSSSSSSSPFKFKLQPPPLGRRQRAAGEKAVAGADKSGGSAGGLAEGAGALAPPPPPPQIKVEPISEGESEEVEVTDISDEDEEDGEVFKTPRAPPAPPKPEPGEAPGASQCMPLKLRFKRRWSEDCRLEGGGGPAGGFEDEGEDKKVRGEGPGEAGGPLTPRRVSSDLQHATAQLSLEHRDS
Procedure, shortened: as §1

ETV3L = molecular target: T7, ETV3L (Homo sapiens, UniProt Q6ZN32 1-361); details: protein: recombinant; tags: N-terminal GST; dsDNA, one strand shown
T7 sequence: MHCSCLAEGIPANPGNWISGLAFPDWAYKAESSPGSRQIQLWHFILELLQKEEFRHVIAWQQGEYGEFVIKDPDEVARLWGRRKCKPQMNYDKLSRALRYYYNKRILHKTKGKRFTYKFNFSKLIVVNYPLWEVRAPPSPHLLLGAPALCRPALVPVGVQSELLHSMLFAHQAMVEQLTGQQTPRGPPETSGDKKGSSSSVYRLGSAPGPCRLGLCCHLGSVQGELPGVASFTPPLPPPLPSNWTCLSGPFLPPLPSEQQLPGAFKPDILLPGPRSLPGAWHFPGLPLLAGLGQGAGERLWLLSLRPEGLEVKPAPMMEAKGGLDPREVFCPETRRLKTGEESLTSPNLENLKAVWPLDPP
Procedure, shortened: as §1

ETS2 = molecular target: T8, ETS2 (Homo sapiens, UniProt P15036 1-469); details: protein: recombinant; tags: N-terminal GST; dsDNA, one strand shown
T8 sequence: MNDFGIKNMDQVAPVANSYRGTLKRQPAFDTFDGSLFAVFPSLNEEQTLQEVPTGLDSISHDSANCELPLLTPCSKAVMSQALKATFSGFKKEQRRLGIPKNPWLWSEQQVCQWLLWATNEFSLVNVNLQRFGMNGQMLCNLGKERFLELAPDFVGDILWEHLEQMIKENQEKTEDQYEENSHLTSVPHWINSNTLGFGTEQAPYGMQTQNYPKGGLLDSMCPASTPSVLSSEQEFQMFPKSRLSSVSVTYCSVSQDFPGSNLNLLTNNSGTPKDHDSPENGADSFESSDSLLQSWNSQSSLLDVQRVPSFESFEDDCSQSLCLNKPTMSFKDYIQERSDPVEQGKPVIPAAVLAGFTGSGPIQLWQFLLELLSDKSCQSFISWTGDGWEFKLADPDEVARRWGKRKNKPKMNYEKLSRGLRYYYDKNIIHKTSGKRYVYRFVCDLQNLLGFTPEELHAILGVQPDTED
Procedure, shortened: as §1

SPDEF = molecular target: T9, SPDEF (Homo sapiens, UniProt O95238 1-335); details: protein: recombinant; tags: N-terminal GST; dsDNA, one strand shown
T9 sequence: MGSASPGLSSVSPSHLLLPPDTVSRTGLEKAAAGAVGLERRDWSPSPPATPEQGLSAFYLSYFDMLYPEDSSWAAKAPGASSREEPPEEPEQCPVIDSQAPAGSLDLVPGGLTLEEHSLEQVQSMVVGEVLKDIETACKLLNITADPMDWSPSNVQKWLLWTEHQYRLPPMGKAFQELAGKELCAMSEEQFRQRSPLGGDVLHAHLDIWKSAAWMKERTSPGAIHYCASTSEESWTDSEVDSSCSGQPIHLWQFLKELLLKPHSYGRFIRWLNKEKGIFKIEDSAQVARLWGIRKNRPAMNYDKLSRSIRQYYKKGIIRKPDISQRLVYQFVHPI
Procedure, shortened: as §1

ETV7 = molecular target: T10, ETV7 (Homo sapiens, UniProt Q9Y603 1-341); details: protein: recombinant; tags: N-terminal GST; dsDNA, one strand shown
T10 sequence: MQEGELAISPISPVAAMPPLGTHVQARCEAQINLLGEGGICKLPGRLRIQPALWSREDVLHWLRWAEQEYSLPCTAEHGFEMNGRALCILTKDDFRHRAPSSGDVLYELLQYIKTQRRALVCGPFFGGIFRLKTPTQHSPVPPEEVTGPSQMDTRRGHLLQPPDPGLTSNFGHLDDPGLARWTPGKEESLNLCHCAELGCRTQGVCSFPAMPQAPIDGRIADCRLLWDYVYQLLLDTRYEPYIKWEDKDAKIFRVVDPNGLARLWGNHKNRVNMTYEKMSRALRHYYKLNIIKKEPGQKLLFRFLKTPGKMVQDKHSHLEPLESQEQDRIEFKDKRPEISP
Procedure, shortened: as §1

ELF5 = molecular target: T11, ELF5 (Homo sapiens, UniProt Q9UKW6-2 1-255); details: protein: recombinant; tags: N-terminal GST; dsDNA, one strand shown
T11 sequence: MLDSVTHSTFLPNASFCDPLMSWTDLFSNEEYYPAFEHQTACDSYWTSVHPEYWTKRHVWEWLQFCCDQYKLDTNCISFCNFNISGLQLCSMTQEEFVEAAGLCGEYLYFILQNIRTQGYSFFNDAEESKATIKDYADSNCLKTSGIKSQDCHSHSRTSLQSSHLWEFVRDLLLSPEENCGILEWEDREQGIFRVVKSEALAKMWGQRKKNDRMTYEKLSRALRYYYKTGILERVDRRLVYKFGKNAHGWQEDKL
Procedure, shortened: as §1

ETV3 = molecular target: T12, ETV3 (Homo sapiens, UniProt P41162-2 1-143); details: protein: recombinant; tags: N-terminal GST; dsDNA, one strand shown
T12 sequence: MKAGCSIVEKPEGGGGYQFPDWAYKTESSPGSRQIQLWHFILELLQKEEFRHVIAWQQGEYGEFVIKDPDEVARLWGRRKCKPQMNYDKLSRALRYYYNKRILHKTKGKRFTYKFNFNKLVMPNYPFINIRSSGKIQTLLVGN
Procedure, shortened: as §1

ETV6 = ETV6 (Homo sapiens, UniProt P41212 1-452); details: protein: recombinant; tags: N-terminal GST; dsDNA, one strand shown
ETV6, sequence (P41212 whole entry): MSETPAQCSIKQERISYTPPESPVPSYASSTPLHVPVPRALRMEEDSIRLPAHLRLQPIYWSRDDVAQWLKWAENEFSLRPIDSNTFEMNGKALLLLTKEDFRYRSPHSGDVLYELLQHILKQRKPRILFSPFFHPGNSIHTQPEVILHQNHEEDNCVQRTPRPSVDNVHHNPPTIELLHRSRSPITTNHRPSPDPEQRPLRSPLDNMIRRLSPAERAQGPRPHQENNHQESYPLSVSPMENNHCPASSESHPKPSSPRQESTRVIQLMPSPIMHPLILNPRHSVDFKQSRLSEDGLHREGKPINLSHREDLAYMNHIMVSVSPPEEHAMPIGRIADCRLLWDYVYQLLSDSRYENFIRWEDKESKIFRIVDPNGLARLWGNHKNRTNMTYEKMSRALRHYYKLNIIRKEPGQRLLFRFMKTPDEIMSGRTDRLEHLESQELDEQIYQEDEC
Procedure, shortened: as §1

AATAGT was tested. Which binding signal (FEV) did it give?
The binding signal was 1.19 fold enrichment (6-mer frequency, TF over GST control).

What about the binding signal (ETV5) of the same sequence?
The binding signal was 1.27 fold enrichment (6-mer frequency, TF over GST control).

And the binding signal (HSF1)?
Its binding signal is 1.21 fold enrichment (6-mer frequency, TF over GST control).

And the binding signal (SPIC)?
The binding signal was 1.28 fold enrichment (6-mer frequency, TF over GST control).

What about the binding signal (ELF4) of the same sequence?
The binding signal was 1.18 fold enrichment (6-mer frequency, TF over GST control).

And the binding signal (ELK4)?
Its binding signal is 1.46 fold enrichment (6-mer frequency, TF over GST control).

What about the binding signal (ETV2) of the same sequence?
The binding signal was 1.17 fold enrichment (6-mer frequency, TF over GST control).

And the binding signal (ELF3)?
Its binding signal is 1.26 fold enrichment (6-mer frequency, TF over GST control).

And the binding signal (CRX)?
The binding signal was 1.19 fold enrichment (6-mer frequency, TF over GST control).

What about the binding signal (ETV1) of the same sequence?
Its binding signal is 1.17 fold enrichment (6-mer frequency, TF over GST control).

And the binding signal (ERF)?
Its binding signal is 1.21 fold enrichment (6-mer frequency, TF over GST control).

And the binding signal (ETV3L)?
Its binding signal is 1.25 fold enrichment (6-mer frequency, TF over GST control).

What about the binding signal (ETS2) of the same sequence?
The binding signal was 1.13 fold enrichment (6-mer frequency, TF over GST control).

What about the binding signal (SPDEF) of the same sequence?
The binding signal was 1.06 fold enrichment (6-mer frequency, TF over GST control).

And the binding signal (ETV7)?
Its binding signal is 1.18 fold enrichment (6-mer frequency, TF over GST control).

And the binding signal (ELF5)?
The binding signal was 1.18 fold enrichment (6-mer frequency, TF over GST control).

What about the binding signal (ETV3) of the same sequence?
The binding signal was 1.3 fold enrichment (6-mer frequency, TF over GST control).

What about the binding signal (ETV6) of the same sequence?
Its binding signal is 1.34 fold enrichment (6-mer frequency, TF over GST control).
